This note sets out measurements from the supplement of paper PMC7156485.
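Note: TDF is a line of transformed human dermal fibroblasts of mesenchymal origin.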

For one test, the system named is TDF. The test can be described thus: H1.0 immunofluorescence intensity relative to DMSO (% of DMSO); higher = stronger H1.0 induction, active = 120 or more. The settings on record: concentration: 10 µM; 24 h. A digest of the protocol:
(§1)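 HCC1569 and TDF cells (800 per well, 384-well plates, RPMI with 10% FBS) were treated with compounds at 10 µM for 24 h at 37 °C, in triplicate. Cells were fixed in 3.7% formaldehyde and stained with a rabbit anti-H1.0 antibody, an AlexaFluor 647 secondary and DAPI; six fields per well were imaged at ×10. H1.0 nuclear intensity or cell number is expressed as percent of the plate DMSO control, taking the median of replicates. HCC1569 values were smoothed for positional effects.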
In the case of `CCC=CCC=CCC=CCC=CCC=CCCCC(=O)O` [Eicosapentaenoic acid], the H1.0 immunofluorescence intensity is 103 (inactive).
As to `NCC1OC(OC2C(CO)OC(OC3C(O)C(N)CC(N)C3OC3OC(CN)C(O)C(O)C3N)C2O)C(N)C(O)C1O` (stereo not given) [Neomycin], the H1.0 immunofluorescence intensity was 100 (inactive).
The same measure, in the same setting: then `CCCCCC(O)C=CC1C(O)CC(O)C1CC=CCCCC(=O)O` (stereo not drawn) [8-Epi-prostaglandin F2a], with 96.2 (inactive).
The same measure, in the same setting: the value for `CCOC(=O)[C@H](CCc1ccccc1)N[C@@H](C)C(=O)N1C(=O)N(C)C[C@H]1C(=O)O.Cl` was 100 (inactive); that for `C[Se]CCC(N)C(=O)O` (stereo not given) [Selenomethionine] was 104 (inactive).
Still for that read-out and setting: the value for `CCCCCCCCCCCCCCCCC(=O)O` [Heptadecanoic acid] was 103 (inactive); that for `CC1CCC2(C(=O)O)CCC3(C)C(=CCC4C5(C)CC(O)C(O)C(C)(CO)C5CCC43C)C2C1C` (stereo not given) [Asiatic acid] was 101 (inactive); that for `CCCCOc1ccc(-c2cncc(C(=O)NCc3cccnc3N3CCOCC3)c2)cc1Cl` was 98.3 (inactive).
On to `NC(=O)OCC(COC(N)=O)c1ccccc1` [Felbamate], for which the H1.0 immunofluorescence intensity is 97 (inactive).
The same measure, in the same setting: then `CCN1CCN(c2cc3c(cc2F)c(=O)c(C(=O)O)cn3C2CC2)CC1` [Enrofloxacin], with 96.4 (inactive); and `O=C1CCc2c(ccc3ccccc23)O1` [1,2-dihydro-3H-benzo[f]chromen-3-one], with 95.1 (inactive).
For `CN1CCCC1c1cccnc1` (single isomer, unassigned; (-)) [(-)-Nicotine], the H1.0 immunofluorescence intensity was 94.2 (inactive).
For `COC(C)(C)CCCC(C)CC=CC(C)=CC(=O)O` (stereo not given) [Methoprene acid], the H1.0 immunofluorescence intensity is 98 (inactive).
The same measure, in the same setting: then `O=C(NC(Cc1cc(=O)[nH]c2ccccc12)C(=O)O)c1ccc(Cl)cc1` (stereo not given) [Rebamipide], with 93.2 (inactive).
Still for that read-out and setting: the value for `COC(=O)C(c1ccccc1Cl)N1CCc2sccc2C1` (stereo not given) [Clopidogrel] was 97.3 (inactive); that for `NC(CS(=O)O)C(=O)O` [L-Cysteinesulfinic Acid] was 96.7 (inactive); that for `CN=C(NC#N)NCCSCc1nc[nH]c1C` [Cimetidine] was 102 (inactive).
For the compound `O=C(O)CCC(=O)c1ccc(-c2ccccc2)cc1` [Fenbufen], the H1.0 immunofluorescence intensity was 92.2 (inactive).
For `CN(C)CCOC(c1ccccc1)c1ccccc1.Cl` [Diphenhydramine.HCl], the H1.0 immunofluorescence intensity was 100 (inactive).
Take `C=C(C)C1CCC2(CO)CCC3(C)C(CCC4C5(C)CCC(O)C(C)(C)C5CCC43C)C12` (stereo not given) [Betulin]: the H1.0 immunofluorescence intensity was 98.9 (inactive).
Same read-out and setting: then `O=C(CCCCCCC(=O)Nc1ccccc1)NO`, with 121 (active); and `CC(CCC(=O)NCCS(=O)(=O)O)C1CCC2C3C(O)CC4CC(O)CCC4(C)C3CC(O)C12C` (stereo not given) [Taurocholic acid], with 97.8 (inactive).
Same read-out and setting: then `CCCNCC(O)COc1ccccc1C(=O)CCc1ccccc1.Cl` [(S)-(-)-propafenone hydrochloride], with 90.3 (inactive).
Still for that read-out and setting: then `NC(CO)(CO)CO.O=C(c1ccccc1)c1ccc2n1CCC2C(=O)O` (stereo not given) [Ketorolac tris salt], with 94.5 (inactive); and `CC1CN(c2c(F)c(N)c3c(=O)c(C(=O)O)cn(C4CC4)c3c2F)CC(C)N1` (stereo not given) [Sparfloxacin], with 95.6 (inactive); and `C#Cc1cccc(Nc2ncnc3cc(OCCOC)c(OCCOC)cc23)c1` [Erlotinib], with 91.3 (inactive).
With `CCCCCC=CC=CC(O)CCCCCCCC(=O)O` (racemic), the H1.0 immunofluorescence intensity is 103 (inactive).
On the same count and under the same terms, the value for `COc1cc(/C=C/C(=O)CC(=O)/C=C/c2ccc(O)cc2)ccc1O` was 98.3 (inactive); that for `CCCCCC=CCC=CCC1OC1CC=CCCCC(=O)O` (stereo not given) [8,9-Epoxyeicosatrienoic acid] was 97.7 (inactive); that for `Nc1[nH]nc2nc3ccccc3nc12` was 101 (inactive).
Same read-out and setting: the value for `CCCC(CCC)C(=O)[O-].[Na+]` [Valproic acid sodium] was 95 (inactive); that for `COc1cc2c3cc1Oc1c(OC)c(OC)cc4c1C(Cc1ccc(O)c(c1)Oc1ccc(cc1)CC3N(C)CC2)N(C)CC4.Cl.Cl` (stereo not given) was 104 (inactive); that for `NCCCC(O)(P(=O)([O-])O)P(=O)(O)O` [Alendronate] was 94.3 (inactive).
Still for that read-out and setting: the value for `O=C(C=Cc1ccc(O)c(O)c1)OC(Cc1ccc(O)c(O)c1)C(=O)O` (stereo not given) [Rosmarinic acid] was 97.7 (inactive).
`CCCCCCCCC=CCCCCCCCCC(=O)O` [10(Z)-Nonadecenoic acid]: the H1.0 immunofluorescence intensity was 95.6 (inactive).

A further test relates to HCC1569. Briefly: H1.0 immunofluorescence intensity relative to DMSO (% of DMSO); higher = stronger H1.0 induction, active = 140 or more. The settings on record: concentration: 10 µM; 24 h. An outline of the steps:
as §1
As for `CCC=CCC=CCC=CCC=CCC=CCCCC(=O)O` [Eicosapentaenoic acid], the H1.0 immunofluorescence intensity was 99.1 (inactive).
Same read-out and setting: then `NCC1OC(OC2C(CO)OC(OC3C(O)C(N)CC(N)C3OC3OC(CN)C(O)C(O)C3N)C2O)C(N)C(O)C1O` (stereo not given) [Neomycin], with 91.8 (inactive).
On the same count and under the same terms, then `CCCCCC(O)C=CC1C(O)CC(O)C1CC=CCCCC(=O)O` (stereo not drawn) [8-Epi-prostaglandin F2a], with 100 (inactive); and `CCOC(=O)[C@H](CCc1ccccc1)N[C@@H](C)C(=O)N1C(=O)N(C)C[C@H]1C(=O)O.Cl`, with 92.3 (inactive); and `C[Se]CCC(N)C(=O)O` (stereo not given) [Selenomethionine], with 105 (inactive).
Same read-out and setting: then `CCCCCCCCCCCCCCCCC(=O)O` [Heptadecanoic acid], with 103 (inactive); and `CC1CCC2(C(=O)O)CCC3(C)C(=CCC4C5(C)CC(O)C(O)C(C)(CO)C5CCC43C)C2C1C` (stereo not given) [Asiatic acid], with 94.7 (inactive); and `CCCCOc1ccc(-c2cncc(C(=O)NCc3cccnc3N3CCOCC3)c2)cc1Cl`, with 150 (active).
`NC(=O)OCC(COC(N)=O)c1ccccc1` [Felbamate]: the H1.0 immunofluorescence intensity is 93.1 (inactive).
The same measure, in the same setting: the value for `CCN1CCN(c2cc3c(cc2F)c(=O)c(C(=O)O)cn3C2CC2)CC1` [Enrofloxacin] was 110 (inactive); that for `O=C1CCc2c(ccc3ccccc23)O1` [1,2-dihydro-3H-benzo[f]chromen-3-one] was 92.7 (inactive).
On the same count and under the same terms, the value for `CN1CCCC1c1cccnc1` (single isomer, unassigned; (-)) [(-)-Nicotine] was 80 (inactive); that for `COC(C)(C)CCCC(C)CC=CC(C)=CC(=O)O` (stereo not given) [Methoprene acid] was 94.6 (inactive).
Same read-out and setting: the value for `O=C(NC(Cc1cc(=O)[nH]c2ccccc12)C(=O)O)c1ccc(Cl)cc1` (stereo not given) [Rebamipide] was 105 (inactive); that for `COC(=O)C(c1ccccc1Cl)N1CCc2sccc2C1` (stereo not given) [Clopidogrel] was 107 (inactive); that for `NC(CS(=O)O)C(=O)O` [L-Cysteinesulfinic Acid] was 92.3 (inactive).
Take `CN=C(NC#N)NCCSCc1nc[nH]c1C` [Cimetidine]: the H1.0 immunofluorescence intensity was 92.1 (inactive).
The same measure, in the same setting: then `O=C(O)CCC(=O)c1ccc(-c2ccccc2)cc1` [Fenbufen], with 119 (inactive).
The same measure, in the same setting: the value for `CN(C)CCOC(c1ccccc1)c1ccccc1.Cl` [Diphenhydramine.HCl] was 107 (inactive).
The same measure, in the same setting: the value for `C=C(C)C1CCC2(CO)CCC3(C)C(CCC4C5(C)CCC(O)C(C)(C)C5CCC43C)C12` (stereo not given) [Betulin] was 95.6 (inactive).
`O=C(CCCCCCC(=O)Nc1ccccc1)NO`: the H1.0 immunofluorescence intensity was 100 (inactive).
On the same count and under the same terms, then `CC(CCC(=O)NCCS(=O)(=O)O)C1CCC2C3C(O)CC4CC(O)CCC4(C)C3CC(O)C12C` (stereo not given) [Taurocholic acid], with 111 (inactive); and `CCCNCC(O)COc1ccccc1C(=O)CCc1ccccc1.Cl` [(S)-(-)-propafenone hydrochloride], with 111 (inactive).
As for `NC(CO)(CO)CO.O=C(c1ccccc1)c1ccc2n1CCC2C(=O)O` (stereo not given) [Ketorolac tris salt], the H1.0 immunofluorescence intensity is 94.1 (inactive).
With `CC1CN(c2c(F)c(N)c3c(=O)c(C(=O)O)cn(C4CC4)c3c2F)CC(C)N1` (stereo not given) [Sparfloxacin], the H1.0 immunofluorescence intensity is 106 (inactive).
On the same count and under the same terms, then `C#Cc1cccc(Nc2ncnc3cc(OCCOC)c(OCCOC)cc23)c1` [Erlotinib], with 108 (inactive); and `CCCCCC=CC=CC(O)CCCCCCCC(=O)O` (racemic), with 97 (inactive); and `COc1cc(/C=C/C(=O)CC(=O)/C=C/c2ccc(O)cc2)ccc1O`, with 161 (active).
Same read-out and setting: then `CCCCCC=CCC=CCC1OC1CC=CCCCC(=O)O` (stereo not given) [8,9-Epoxyeicosatrienoic acid], with 104 (inactive); and `Nc1[nH]nc2nc3ccccc3nc12`, with 115 (inactive).
For `CCCC(CCC)C(=O)[O-].[Na+]` [Valproic acid sodium], the H1.0 immunofluorescence intensity was 99.9 (inactive).
Still for that read-out and setting: then `COc1cc2c3cc1Oc1c(OC)c(OC)cc4c1C(Cc1ccc(O)c(c1)Oc1ccc(cc1)CC3N(C)CC2)N(C)CC4.Cl.Cl` (stereo not given), with 109 (inactive); and `NCCCC(O)(P(=O)([O-])O)P(=O)(O)O` [Alendronate], with 117 (inactive); and `O=C(C=Cc1ccc(O)c(O)c1)OC(Cc1ccc(O)c(O)c1)C(=O)O` (stereo not given) [Rosmarinic acid], with 98.7 (inactive).
As to `CCCCCCCCC=CCCCCCCCCC(=O)O` [10(Z)-Nonadecenoic acid], the H1.0 immunofluorescence intensity was 106 (inactive).
